# Laboratory results reported in PMC7862700, “An all-to-all approach to the identification of sequence-specific readers for epigenetic DNA modifications on cytosine”.
# Experiments:
# Assay in all cases: DAPPL (digital affinity profiling via proximity ligation, sequencing); 10 mM Tris-HCl pH 7.5, 50 mM NaCl, 1 mM DTT, 4% glycerol, room temperature, 30 min; GST-TFs on glutathione beads, 16-mer random dsDNA library, 0.1% formaldehyde crosslink after washing; high values mean tight binding
# [1] = biological target: T1, FLI1 (Homo sapiens, UniProt Q01543 1-452); settings: protein: recombinant; tags: N-terminal GST; dsDNA, one strand shown
# T1 sequence: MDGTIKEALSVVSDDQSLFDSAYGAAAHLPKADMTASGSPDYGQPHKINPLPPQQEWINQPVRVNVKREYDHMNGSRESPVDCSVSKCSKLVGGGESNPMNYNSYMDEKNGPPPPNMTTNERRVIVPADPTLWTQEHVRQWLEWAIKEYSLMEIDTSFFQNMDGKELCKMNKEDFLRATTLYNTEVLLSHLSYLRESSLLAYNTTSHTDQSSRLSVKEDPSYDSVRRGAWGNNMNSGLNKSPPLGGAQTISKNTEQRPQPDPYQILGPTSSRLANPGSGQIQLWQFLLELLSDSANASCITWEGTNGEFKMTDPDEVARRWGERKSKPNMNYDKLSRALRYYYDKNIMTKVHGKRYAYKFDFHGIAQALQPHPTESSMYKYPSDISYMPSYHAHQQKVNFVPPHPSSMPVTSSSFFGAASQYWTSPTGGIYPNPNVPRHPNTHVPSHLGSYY
# How it was run: (§1)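 Pools of DNA-barcoded human transcription factors, expressed in yeast as GST fusions on glutathione beads and combined with a tag-only sample, were incubated with 200 nmole of a 16-mer random double-stranded DNA library. Incubation took 30 min at room temperature in Tris/NaCl/DTT/glycerol buffer and was followed by washing, 0.1% formaldehyde crosslinking, proximity ligation (BsaI/T4 ligase, 1 h, 37 °C), PCR amplification and sequencing on an Illumina NextSeq500. Binding signal is the ratio of a hexamer's read frequency for a factor to its frequency for the tag-only sample.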
# [2] = biological target: T2, ELK1 (Homo sapiens, UniProt P19419 1-428); settings: protein: recombinant; tags: N-terminal GST; dsDNA, one strand shown
# T2 sequence: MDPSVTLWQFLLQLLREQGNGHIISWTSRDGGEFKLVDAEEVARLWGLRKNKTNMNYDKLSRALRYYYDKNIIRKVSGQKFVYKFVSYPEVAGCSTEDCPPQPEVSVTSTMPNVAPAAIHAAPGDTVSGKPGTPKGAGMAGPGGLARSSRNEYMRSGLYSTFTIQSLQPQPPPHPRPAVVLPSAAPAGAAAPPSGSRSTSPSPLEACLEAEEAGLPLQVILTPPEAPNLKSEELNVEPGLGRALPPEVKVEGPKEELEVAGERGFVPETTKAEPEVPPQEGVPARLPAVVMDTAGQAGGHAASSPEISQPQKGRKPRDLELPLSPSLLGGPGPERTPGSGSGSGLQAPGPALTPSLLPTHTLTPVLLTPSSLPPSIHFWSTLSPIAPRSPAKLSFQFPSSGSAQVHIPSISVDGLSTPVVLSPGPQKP
# How it was run: as §1
# [3] = biological target: T3, GABPA (Homo sapiens, UniProt Q06546 1-454); settings: protein: recombinant; tags: N-terminal GST; dsDNA, one strand shown
# T3 sequence: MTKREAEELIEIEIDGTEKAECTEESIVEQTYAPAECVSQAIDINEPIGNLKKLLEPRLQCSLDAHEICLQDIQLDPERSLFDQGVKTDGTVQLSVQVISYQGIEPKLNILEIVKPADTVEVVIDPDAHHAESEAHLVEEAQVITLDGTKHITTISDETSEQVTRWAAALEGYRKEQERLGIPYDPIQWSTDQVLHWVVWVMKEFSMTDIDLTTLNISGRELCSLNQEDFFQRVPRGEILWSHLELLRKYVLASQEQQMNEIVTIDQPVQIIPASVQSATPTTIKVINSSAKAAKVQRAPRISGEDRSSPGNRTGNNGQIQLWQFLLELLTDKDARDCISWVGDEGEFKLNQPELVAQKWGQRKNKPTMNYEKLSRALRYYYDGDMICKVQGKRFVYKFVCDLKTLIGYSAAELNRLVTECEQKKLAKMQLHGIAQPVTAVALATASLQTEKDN
# How it was run: as §1
# [4] = biological target: T4, ERG (Homo sapiens, UniProt P11308 1-479); settings: protein: recombinant; tags: N-terminal GST; dsDNA, one strand shown
# T4 sequence: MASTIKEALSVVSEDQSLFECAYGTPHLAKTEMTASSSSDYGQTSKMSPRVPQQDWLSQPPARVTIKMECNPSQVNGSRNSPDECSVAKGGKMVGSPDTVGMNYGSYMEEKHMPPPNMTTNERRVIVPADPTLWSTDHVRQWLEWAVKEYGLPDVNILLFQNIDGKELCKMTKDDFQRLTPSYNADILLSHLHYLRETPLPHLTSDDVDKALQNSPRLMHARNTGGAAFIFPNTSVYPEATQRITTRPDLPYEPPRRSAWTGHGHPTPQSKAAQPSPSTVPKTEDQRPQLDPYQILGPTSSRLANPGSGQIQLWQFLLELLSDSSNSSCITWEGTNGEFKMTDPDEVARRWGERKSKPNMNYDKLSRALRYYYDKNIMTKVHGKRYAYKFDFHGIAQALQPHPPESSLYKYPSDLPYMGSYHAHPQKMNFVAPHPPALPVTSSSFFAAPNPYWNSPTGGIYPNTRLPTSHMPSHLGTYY
# How it was run: as §1
# [5] = biological target: ELF1 (Homo sapiens, UniProt P32519 1-619); settings: protein: recombinant; tags: N-terminal GST; dsDNA, one strand shown
# ELF1, sequence (P32519 whole entry): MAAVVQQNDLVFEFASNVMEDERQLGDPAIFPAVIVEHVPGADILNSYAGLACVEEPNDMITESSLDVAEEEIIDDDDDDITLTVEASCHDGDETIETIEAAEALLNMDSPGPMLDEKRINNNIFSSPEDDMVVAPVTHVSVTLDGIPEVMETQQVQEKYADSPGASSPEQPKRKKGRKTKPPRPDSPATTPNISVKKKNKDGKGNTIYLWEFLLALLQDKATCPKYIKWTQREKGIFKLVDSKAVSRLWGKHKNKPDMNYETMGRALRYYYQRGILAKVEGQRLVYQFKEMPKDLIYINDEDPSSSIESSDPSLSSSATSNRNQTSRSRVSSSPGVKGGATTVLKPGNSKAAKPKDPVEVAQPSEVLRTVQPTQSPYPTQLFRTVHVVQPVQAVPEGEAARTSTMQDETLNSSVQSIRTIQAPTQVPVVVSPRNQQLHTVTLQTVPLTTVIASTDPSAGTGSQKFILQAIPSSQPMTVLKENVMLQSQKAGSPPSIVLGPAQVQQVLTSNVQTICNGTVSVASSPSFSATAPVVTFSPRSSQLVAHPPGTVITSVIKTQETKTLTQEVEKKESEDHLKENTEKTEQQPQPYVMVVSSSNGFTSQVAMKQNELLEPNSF
# How it was run: as §1
# [6] = biological target: T5, EHF (Homo sapiens, UniProt Q9NZC4 1-300); settings: protein: recombinant; tags: N-terminal GST; dsDNA, one strand shown
# T5 sequence: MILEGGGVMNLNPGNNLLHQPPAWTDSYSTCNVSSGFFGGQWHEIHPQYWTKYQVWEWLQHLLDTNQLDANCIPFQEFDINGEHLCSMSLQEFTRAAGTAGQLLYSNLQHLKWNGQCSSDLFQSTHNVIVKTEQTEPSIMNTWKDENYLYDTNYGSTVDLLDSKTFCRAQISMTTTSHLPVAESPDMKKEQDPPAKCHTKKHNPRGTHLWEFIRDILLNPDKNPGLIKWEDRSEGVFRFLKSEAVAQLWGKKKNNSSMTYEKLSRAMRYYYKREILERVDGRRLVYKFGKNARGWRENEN
# How it was run: as §1
# [7] = biological target: SPI1 (Homo sapiens, UniProt P17947 1-270); settings: protein: recombinant; tags: N-terminal GST; dsDNA, one strand shown
# How it was run: as §1
# [8] = biological target: SPIB (Homo sapiens, UniProt Q01892 1-262); settings: protein: recombinant; tags: N-terminal GST; dsDNA, one strand shown
# SPIB, sequence (Q01892 whole entry): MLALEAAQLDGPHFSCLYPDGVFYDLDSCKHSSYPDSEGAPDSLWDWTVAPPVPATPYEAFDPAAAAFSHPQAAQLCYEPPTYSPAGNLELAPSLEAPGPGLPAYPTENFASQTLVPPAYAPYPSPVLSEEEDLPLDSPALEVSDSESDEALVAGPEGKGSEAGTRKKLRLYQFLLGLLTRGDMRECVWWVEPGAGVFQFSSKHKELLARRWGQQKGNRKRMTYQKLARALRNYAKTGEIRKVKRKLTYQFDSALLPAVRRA
# How it was run: as §1
# [9] = biological target: T6, ELK3 (Homo sapiens, UniProt P41970 1-407); settings: protein: recombinant; tags: N-terminal GST; dsDNA, one strand shown
# T6 sequence: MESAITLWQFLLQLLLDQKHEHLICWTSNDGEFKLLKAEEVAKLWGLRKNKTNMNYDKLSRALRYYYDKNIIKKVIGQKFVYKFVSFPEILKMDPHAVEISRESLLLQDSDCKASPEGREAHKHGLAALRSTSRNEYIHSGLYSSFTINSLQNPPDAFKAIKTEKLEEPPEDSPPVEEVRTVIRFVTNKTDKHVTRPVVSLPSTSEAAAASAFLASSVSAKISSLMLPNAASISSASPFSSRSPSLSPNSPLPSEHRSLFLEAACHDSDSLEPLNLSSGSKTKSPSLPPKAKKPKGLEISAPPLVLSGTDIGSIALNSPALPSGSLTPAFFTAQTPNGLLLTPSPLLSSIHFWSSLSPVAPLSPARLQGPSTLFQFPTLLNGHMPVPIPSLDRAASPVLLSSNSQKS
# How it was run: as §1
# [10] = biological target: T7, FEV (Homo sapiens, UniProt Q99581 1-238); settings: protein: recombinant; tags: N-terminal GST; dsDNA, one strand shown
# T7 sequence: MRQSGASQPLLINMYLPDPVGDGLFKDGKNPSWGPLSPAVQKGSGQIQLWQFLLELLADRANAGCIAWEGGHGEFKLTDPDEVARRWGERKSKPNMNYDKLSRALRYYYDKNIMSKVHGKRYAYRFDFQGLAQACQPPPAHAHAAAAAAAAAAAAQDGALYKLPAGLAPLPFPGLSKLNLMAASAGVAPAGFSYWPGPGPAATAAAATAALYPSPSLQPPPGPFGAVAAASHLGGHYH
# How it was run: as §1
# [11] = biological target: ETV5 (Homo sapiens, UniProt P41161 1-510); settings: protein: recombinant; tags: N-terminal GST; dsDNA, one strand shown
# ETV5, sequence (P41161 whole entry): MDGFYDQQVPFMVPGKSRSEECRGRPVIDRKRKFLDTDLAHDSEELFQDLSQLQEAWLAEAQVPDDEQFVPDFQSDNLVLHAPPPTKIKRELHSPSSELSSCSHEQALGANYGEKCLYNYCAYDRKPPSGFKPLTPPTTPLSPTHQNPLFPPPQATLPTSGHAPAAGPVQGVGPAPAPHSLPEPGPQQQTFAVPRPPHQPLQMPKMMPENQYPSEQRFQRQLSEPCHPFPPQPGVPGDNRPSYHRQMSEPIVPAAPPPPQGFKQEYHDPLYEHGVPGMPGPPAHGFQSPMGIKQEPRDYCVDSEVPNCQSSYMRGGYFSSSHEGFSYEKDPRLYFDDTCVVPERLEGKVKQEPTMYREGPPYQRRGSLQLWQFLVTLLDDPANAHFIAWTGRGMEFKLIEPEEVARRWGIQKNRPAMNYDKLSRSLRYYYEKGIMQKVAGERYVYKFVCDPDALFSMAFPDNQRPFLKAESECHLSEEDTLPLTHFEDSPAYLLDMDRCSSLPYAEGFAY
# How it was run: as §1
# [12] = biological target: HSF1 (Homo sapiens, UniProt Q00613 1-529); settings: protein: recombinant; tags: N-terminal GST; chain copies: 3; dsDNA, one strand shown
# HSF1, sequence (Q00613 whole entry): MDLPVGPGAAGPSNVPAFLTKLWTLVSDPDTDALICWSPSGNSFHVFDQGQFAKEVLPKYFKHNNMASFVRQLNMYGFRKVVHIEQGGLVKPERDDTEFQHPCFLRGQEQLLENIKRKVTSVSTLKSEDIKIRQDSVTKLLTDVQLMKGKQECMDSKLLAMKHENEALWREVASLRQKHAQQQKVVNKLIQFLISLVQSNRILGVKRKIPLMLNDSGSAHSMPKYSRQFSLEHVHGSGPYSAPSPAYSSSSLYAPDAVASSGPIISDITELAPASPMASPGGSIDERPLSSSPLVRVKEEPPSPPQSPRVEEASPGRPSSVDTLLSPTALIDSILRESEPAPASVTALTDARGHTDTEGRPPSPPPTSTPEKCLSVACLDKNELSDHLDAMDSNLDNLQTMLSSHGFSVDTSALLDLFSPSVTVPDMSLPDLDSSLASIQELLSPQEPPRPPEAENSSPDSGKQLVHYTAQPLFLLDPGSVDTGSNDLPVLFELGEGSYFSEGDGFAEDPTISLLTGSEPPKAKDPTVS
# How it was run: as §1
# [13] = biological target: T8, SPIC (Homo sapiens, UniProt Q8N5J4 1-248); settings: protein: recombinant; tags: N-terminal GST; dsDNA, one strand shown
# T8 sequence: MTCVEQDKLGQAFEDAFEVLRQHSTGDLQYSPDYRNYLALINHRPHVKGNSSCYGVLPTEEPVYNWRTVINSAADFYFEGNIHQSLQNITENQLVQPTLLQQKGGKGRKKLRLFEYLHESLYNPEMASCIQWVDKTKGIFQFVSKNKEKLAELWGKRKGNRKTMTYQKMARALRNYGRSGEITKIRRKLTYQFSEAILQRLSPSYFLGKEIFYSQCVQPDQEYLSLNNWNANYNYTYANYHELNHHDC
# How it was run: as §1
# [14] = biological target: ELF4 (Homo sapiens, UniProt Q99607 1-663); settings: protein: recombinant; tags: N-terminal GST; dsDNA, one strand shown
# ELF4, sequence (Q99607 whole entry): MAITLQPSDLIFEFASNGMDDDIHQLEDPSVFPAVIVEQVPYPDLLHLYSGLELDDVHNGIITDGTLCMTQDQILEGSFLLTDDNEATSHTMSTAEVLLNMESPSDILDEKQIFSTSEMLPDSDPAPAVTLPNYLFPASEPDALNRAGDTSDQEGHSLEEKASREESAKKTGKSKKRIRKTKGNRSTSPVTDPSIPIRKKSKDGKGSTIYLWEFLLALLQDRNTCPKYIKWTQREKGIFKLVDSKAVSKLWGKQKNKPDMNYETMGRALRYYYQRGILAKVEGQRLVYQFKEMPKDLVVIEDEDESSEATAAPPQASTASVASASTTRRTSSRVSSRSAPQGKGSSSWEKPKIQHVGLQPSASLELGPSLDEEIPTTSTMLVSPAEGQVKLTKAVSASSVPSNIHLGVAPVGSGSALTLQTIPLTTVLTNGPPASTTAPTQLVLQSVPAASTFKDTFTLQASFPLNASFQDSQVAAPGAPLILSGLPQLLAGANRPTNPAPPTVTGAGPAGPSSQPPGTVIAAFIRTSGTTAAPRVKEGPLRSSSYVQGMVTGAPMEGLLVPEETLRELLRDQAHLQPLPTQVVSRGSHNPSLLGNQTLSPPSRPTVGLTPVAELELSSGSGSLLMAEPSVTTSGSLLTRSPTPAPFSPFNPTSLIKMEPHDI
# How it was run: as §1
# [15] = biological target: T9, ELK4 (Homo sapiens, UniProt P28324-2 1-405); settings: protein: recombinant; tags: N-terminal GST; dsDNA, one strand shown
# T9 sequence: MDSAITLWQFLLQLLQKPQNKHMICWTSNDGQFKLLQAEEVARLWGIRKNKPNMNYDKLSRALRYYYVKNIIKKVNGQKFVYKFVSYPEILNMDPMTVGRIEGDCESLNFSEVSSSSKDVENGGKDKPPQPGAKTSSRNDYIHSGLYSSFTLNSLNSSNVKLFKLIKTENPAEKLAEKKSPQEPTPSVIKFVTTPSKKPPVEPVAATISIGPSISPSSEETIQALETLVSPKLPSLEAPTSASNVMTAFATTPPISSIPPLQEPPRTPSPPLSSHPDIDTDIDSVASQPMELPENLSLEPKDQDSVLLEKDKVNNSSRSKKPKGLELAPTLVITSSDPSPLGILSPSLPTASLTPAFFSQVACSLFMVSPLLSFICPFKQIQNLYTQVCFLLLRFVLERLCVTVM
# How it was run: as §1
# [16] = biological target: T10, ETV2 (Homo sapiens, UniProt O00321 1-342); settings: protein: recombinant; tags: N-terminal GST; dsDNA, one strand shown
# T10 sequence: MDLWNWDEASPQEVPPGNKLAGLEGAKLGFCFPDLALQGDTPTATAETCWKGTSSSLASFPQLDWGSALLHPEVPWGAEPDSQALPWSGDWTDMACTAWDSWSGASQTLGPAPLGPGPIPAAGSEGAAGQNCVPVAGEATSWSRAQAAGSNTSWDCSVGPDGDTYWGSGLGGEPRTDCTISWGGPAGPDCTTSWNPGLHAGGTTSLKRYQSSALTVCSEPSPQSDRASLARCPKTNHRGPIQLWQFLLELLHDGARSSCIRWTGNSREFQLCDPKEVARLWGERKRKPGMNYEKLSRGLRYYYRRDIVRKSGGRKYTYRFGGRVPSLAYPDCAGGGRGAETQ
# How it was run: as §1
# [17] = biological target: T11, ELF3 (Homo sapiens, UniProt P78545 1-371); settings: protein: recombinant; tags: N-terminal GST; dsDNA, one strand shown
# T11 sequence: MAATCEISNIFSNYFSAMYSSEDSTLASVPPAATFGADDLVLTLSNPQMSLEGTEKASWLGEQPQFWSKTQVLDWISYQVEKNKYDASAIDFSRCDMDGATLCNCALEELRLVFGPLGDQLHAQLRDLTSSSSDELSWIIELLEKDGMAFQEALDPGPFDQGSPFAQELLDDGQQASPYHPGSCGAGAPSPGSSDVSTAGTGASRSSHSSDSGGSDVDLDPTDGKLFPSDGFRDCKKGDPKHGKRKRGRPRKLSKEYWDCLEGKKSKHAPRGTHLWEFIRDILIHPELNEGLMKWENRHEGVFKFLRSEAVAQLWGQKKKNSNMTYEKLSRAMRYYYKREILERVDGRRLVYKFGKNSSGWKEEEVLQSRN
# How it was run: as §1
# [18] = biological target: CRX (Homo sapiens, UniProt O43186 1-299); settings: protein: recombinant; tags: N-terminal GST; dsDNA, one strand shown
# CRX, sequence (O43186 whole entry): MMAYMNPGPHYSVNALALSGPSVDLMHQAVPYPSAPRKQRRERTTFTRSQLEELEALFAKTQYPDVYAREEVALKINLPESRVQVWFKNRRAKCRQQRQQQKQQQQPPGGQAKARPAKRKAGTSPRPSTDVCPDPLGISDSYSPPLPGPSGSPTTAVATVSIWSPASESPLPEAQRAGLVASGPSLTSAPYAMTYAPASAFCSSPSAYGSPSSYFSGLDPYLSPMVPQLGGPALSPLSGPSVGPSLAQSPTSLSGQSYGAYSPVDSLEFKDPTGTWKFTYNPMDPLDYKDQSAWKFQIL
# How it was run: as §1
# [19] = biological target: ETV1 (Homo sapiens, UniProt P50549 1-477); settings: protein: recombinant; tags: N-terminal GST; dsDNA, one strand shown
# ETV1, sequence (P50549 whole entry): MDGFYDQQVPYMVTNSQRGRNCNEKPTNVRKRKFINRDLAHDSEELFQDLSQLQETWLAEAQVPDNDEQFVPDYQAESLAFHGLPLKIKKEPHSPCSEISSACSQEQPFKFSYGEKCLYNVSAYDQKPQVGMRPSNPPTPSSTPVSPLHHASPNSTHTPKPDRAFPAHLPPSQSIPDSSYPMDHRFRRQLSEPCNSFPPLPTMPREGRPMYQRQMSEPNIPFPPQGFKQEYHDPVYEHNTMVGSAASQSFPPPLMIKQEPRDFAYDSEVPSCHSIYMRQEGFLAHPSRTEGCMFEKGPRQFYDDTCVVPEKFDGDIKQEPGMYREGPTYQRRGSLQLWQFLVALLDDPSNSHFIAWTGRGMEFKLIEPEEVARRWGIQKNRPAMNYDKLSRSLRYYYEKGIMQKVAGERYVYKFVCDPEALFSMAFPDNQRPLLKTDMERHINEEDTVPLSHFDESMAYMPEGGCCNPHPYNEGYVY
# How it was run: as §1
sequence,measurement,setting,value
TGCTAT,binding signal,[1],"1.42 fold enrichment (6-mer frequency, TF over GST control)"
same,binding signal,[2],"1.36 fold enrichment (6-mer frequency, TF over GST control)"
same,binding signal,[3],"1.47 fold enrichment (6-mer frequency, TF over GST control)"
same,binding signal,[4],"1.41 fold enrichment (6-mer frequency, TF over GST control)"
same,binding signal,[5],"1.46 fold enrichment (6-mer frequency, TF over GST control)"
same,binding signal,[6],"1.49 fold enrichment (6-mer frequency, TF over GST control)"
same,binding signal,[7],"1.33 fold enrichment (6-mer frequency, TF over GST control)"
same,binding signal,[8],"1.47 fold enrichment (6-mer frequency, TF over GST control)"
same,binding signal,[9],"1.63 fold enrichment (6-mer frequency, TF over GST control)"
same,binding signal,[10],"1.39 fold enrichment (6-mer frequency, TF over GST control)"
same,binding signal,[11],"1.43 fold enrichment (6-mer frequency, TF over GST control)"
same,binding signal,[12],"1.22 fold enrichment (6-mer frequency, TF over GST control)"
same,binding signal,[13],"1.37 fold enrichment (6-mer frequency, TF over GST control)"
same,binding signal,[14],"1.37 fold enrichment (6-mer frequency, TF over GST control)"
same,binding signal,[15],"1.57 fold enrichment (6-mer frequency, TF over GST control)"
same,binding signal,[16],"1.71 fold enrichment (6-mer frequency, TF over GST control)"
same,binding signal,[17],"1.6 fold enrichment (6-mer frequency, TF over GST control)"
same,binding signal,[18],"1.3 fold enrichment (6-mer frequency, TF over GST control)"
same,binding signal,[19],"1.31 fold enrichment (6-mer frequency, TF over GST control)"
